# Records with an inconclusive call do not appear. Active and inactive are the calls of the source. Rule for the calls, unless noted: active = hit-call score of the fitted dose curve at least 0.9, where 1 is the maximum; inactive = score below 0.9.
# Target: Estrogen receptor (Homo sapiens) (UniProt P03372)
# Test: ATG_ERa_TRANS: Attagene TRANS-FACTORIAL HepG2 Assay for human Estrogen Receptor alpha (ERa) (AID 2282970; active = hit-call score of the fitted dose curve at least 0.9, where 1 is the maximum)
# Conditions: HepG2 Attagene TRANS ERa GAL4 reporter, mRNA
# Outline: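 Cells: HepG2, transiently transfected. Construct: GAL4-UAS reporter units regulated by exogenous NR-Gal4 chimeras. Time: 24 h. Detection: reporter mRNA by RT-PCR, capillary electrophoresis, fluorescence. Baseline: DMSO, upward fitting.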
# Sequence of Estrogen receptor (Homo sapiens) (P03372 whole entry, looked up): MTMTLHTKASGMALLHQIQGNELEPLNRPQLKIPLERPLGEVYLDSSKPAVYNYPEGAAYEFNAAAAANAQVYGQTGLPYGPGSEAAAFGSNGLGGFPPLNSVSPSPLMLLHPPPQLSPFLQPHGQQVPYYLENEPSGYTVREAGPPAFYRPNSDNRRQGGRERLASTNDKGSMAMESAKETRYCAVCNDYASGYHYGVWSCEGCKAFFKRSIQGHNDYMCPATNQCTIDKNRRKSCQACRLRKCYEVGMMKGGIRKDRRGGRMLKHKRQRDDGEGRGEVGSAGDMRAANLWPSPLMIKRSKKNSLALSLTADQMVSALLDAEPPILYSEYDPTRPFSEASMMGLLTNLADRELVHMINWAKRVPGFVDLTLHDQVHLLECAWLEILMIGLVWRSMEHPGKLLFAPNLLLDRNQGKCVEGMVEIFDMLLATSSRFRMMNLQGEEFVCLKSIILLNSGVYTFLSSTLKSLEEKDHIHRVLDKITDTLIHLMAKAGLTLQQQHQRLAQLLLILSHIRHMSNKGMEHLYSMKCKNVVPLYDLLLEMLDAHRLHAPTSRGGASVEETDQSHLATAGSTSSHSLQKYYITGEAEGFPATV
SMILES,AC50,outcome
O=C1CCCCCCCCCCCCCC1,26.5 µM (active),–
CCCC(=O)OC/C=C(\C)CCC=C(C)C,–,inactive
CN1CCCC1,–,inactive
CCCCCCC1CCC(=O)O1 (centres undefined),–,inactive
Oc1ccc(Oc2ccccc2)cc1,1.44 µM (active),–
c1ccc2c(c1)Oc1ccccc1S2,27.9 µM (active),–

# Target: Steroid hormone receptor ERR1 (Homo sapiens) (UniProt P11474)
# Sequence (P11474 whole entry, looked up): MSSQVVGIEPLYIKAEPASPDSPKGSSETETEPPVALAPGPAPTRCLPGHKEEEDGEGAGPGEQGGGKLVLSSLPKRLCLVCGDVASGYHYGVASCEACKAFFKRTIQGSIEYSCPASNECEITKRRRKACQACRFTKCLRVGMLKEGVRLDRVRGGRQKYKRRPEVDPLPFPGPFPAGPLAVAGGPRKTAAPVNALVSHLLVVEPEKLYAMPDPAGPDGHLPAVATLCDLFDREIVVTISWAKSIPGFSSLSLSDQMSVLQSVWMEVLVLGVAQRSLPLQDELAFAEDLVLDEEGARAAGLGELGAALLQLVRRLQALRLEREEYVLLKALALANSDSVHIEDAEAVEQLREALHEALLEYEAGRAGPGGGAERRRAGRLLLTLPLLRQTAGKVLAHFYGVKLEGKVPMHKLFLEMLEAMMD
# Test: ATG_ERRa_TRANS: Attagene TRANS-FACTORIAL HepG2 Assay for human Estrogen-Related Receptor alpha (ERRa) (AID 2282971; active = hit-call score of the fitted dose curve at least 0.9, where 1 is the maximum)
# Conditions: HepG2 Attagene TRANS reporter, ERRa transactivation
# Outline: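 Reporter transcripts from ERRa-Gal4 chimera activity measured in transiently transfected human HepG2 cells 24 hours after dosing, using RT-PCR with 6-FAM primer extension, HpaI digestion and capillary electrophoresis; DMSO is baseline.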
row,SMILES,outcome
1,O=S(=O)(O)c1cccc2ccccc12,inactive
2,CCO[Si](CCCN)(OCC)OCC,inactive
3,CCCCCCC1CCC(=O)O1 (centres undefined),inactive
4,O=[N+]([O-])c1ccccc1C(F)(F)F,inactive
5,CCCCCC1CCCC(=O)O1 (centres undefined),inactive
6,O=C(OCc1ccccc1)c1ccccc1,inactive
7,CCCCCCC1CCCC(=O)O1 (centres undefined),inactive

# Target: X-box-binding protein 1 (Homo sapiens) (UniProt P17861)
# Sequence (P17861 whole entry, looked up): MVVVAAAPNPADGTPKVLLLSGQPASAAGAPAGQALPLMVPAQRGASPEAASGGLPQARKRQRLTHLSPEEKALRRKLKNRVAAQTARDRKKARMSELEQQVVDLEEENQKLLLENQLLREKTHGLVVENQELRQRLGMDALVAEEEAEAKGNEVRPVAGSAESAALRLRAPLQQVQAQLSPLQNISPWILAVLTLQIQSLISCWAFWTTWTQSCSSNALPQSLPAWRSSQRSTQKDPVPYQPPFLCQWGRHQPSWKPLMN
# Test: ATG_Xbp1_CIS: Attagene CIS-FACTORIAL HepG2 Assay for human X-box Binding Protein 1 (XBP1) (AID 2282972)
# Conditions: HepG2 XBP1 cis-element reporter, Attagene multiplex; actives raise or lower the signal
# Outline: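 HepG2 cells transiently transfected with multiple cis-element reporter units report endogenous TF activity; 24 h exposure, then reporter mRNA measured by RT-PCR, 6-FAM labelling, HpaI digestion and capillary electrophoresis. Bidirectional fitting versus DMSO.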
row,SMILES,outcome
1,CNC(=C[N+](=O)[O-])NCCSCc1csc(CN(C)C)n1,inactive
2,CCCC(=O)OC/C=C(\C)CCC=C(C)C,inactive
3,CCCCCCC(O)CCCCCCCCCCC(=O)OC (centres undefined),inactive
4,O=C(O)/C=C/C(=O)O,inactive
5,O=S(=O)(O)c1cccc2ccccc12,inactive
6,C=CCOCC(CC)(CO)COCC=C,inactive
7,CN1CCCC1,inactive
8,CCO[Si](CCCN)(OCC)OCC,inactive
9,CCCCCCC1CCC(=O)O1 (centres undefined),inactive
10,CCC(=O)OCc1ccc(OC)cc1,inactive
11,CCc1cc(C(N)=S)ccn1,inactive
12,CCC(C)=NO,inactive
13,C=C1CC[C@H]2C[C@@H]1C2(C)C,inactive
14,CCCCCC1CCCC(=O)O1 (centres undefined),inactive
15,COC(=O)[C@]1(C)CCC[C@@]2(C)[C@H]1CC=C1C=C(C(C)C)CC[C@@H]12,inactive
16,Cc1cc2nc3c(=O)[nH]c(=O)nc-3n(C[C@H](O)[C@H](O)[C@H](O)CO)c2cc1C,inactive

# Source: PubChem BioAssay (EPA / NIEHS)
